Targets with a hit are over-represented here; the source holds about 7,900 in all. About 0.6% of all pairs of compound and target were hits.
Legend:
Test in all cases: log2 fold change, soluble protein after heating vs DMSO (PISA); higher = thermal stabilisation; K562 cells, 10 uM, 30 min; active = over 0.2 and 3.5 SD of the protein, either way, in both replicates (recomputed)
[1] = compound: CC1=C(C=C(C=C1)NC(=O)C2=CC(=CC=C2)C(C)(C)C#N)NC3=CC4=C(C=C3)N=CN(C4=O)C
How it was run: (§1)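 For each measurement, 10 μM compound was applied for 30 min to K562 cells at 2×10^6 cells/mL. Aliquots were heated for 3 min across 48°C-58°C, pooled, and extracted in PBS with 0.5% NP-40 at 4°C; the supernatant after 21,000xg for 90 min was soluble protein. This was quantified by TMTpro 16plex LC-MS/MS with channel sums equalised, and thermal stability was reported relative to control samples from duplicates, on a log2 fold-change scale.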

[2] = compound: CC1=C(C=C(C=C1)NC(=O)C2=CC(=CC=C2)N(C)C)NC(=O)C3=CC=C(C=C3)O
How it was run: as §1

[3] = compound: CC1=CC=C(C=C1)SC2=C3C=C(SC3=CN=C2)C(=O)N
How it was run: as §1

[4] = compound: CC1=NC(=CC=C1)C2=C(N=C(N2)C(C)(C)C)C3=CC4=NC=CN=C4C=C3
How it was run: as §1

Nexturastat A = compound: CCCCN(Cc1ccc(C(=O)NO)cc1)C(=O)Nc1ccccc1 [Nexturastat A]
How it was run: as §1

vemurafenib = compound: CCCS(=O)(=O)Nc1ccc(F)c(C(=O)c2c[nH]c3ncc(-c4ccc(Cl)cc4)cc23)c1F [vemurafenib]
How it was run: as §1

[5] = compound: CCCS(=O)(=O)Nc1ccc(F)c(C(=O)c2c[nH]c3ncc(Cl)cc23)c1F
How it was run: as §1

[6] = compound: CCCc1cc(C)[nH]c(=O)c1CNC(=O)c1cc(-c2ccnc(N3CCN(C)CC3)c2)cc2c1cnn2C(C)C
How it was run: as §1

givinostat = compound: CCN(CC)Cc1ccc2cc(COC(=O)Nc3ccc(C(=O)NO)cc3)ccc2c1 [givinostat]
How it was run: as §1

barasertib = compound: CCN(CCCOc1ccc2c(Nc3cc(CC(=O)Nc4cccc(F)c4)[nH]n3)ncnc2c1)CCOP(=O)(O)O [barasertib]
How it was run: as §1

[7] = compound: CC[C@@H]1C(=O)N(C)c2cnc(Nc3ccc(C(=O)NC4CCN(C)CC4)cc3OC)nc2N1C1CCCC1
How it was run: as §1

volasertib = compound: CC[C@@H]1C(=O)N(C)c2cnc(Nc3ccc(C(=O)N[C@H]4CC[C@H](N5CCN(CC6CC6)CC5)CC4)cc3OC)nc2N1C(C)C [volasertib]
How it was run: as §1

[8] = compound: CC[C@H](C)N1C=C(C2=C(C=C(C=C21)C3=CN=C(C=C3)N4CCNCC4)C(=O)NCC5=C(C=C(NC5=O)C)C)C
How it was run: as §1

epoxomicin = compound: CC[C@H](C)[C@@H](C(=O)N[C@@H]([C@@H](C)O)C(=O)N[C@@H](CC(C)C)C(=O)[C@]1(CO1)C)NC(=O)[C@H]([C@@H](C)CC)N(C)C(=O)C [epoxomicin]
How it was run: as §1

[9] = compound: CCn1c(C(=O)N(C2CC2)C2CC2)cc2c3c(ncn3C)c(Nc3cc(C)n(C)n3)nc21
How it was run: as §1

[10] = compound: CCn1cc(-c2ccnc3[nH]c(-c4cccc(CN(C)C)c4)cc23)c(-c2ccc(NC(=O)N(C)C)cc2)n1
How it was run: as §1

[11] = compound: CN(C)CC(=O)Nc1ccc2[nH]c(=O)c3ccccc3c2c1
How it was run: as §1

rosiglitazone = compound: CN(CCOC1=CC=C(C=C1)C[C@H]2C(=O)NC(=O)S2)C3=CC=CC=N3 (racemic) [rosiglitazone]
How it was run: as §1

[12] = compound: CN1C2=C(C3=C1C(=O)N(N=C3)CC4=CC(=CC=C4)N)SC(=C2)S(=O)C
How it was run: as §1

[13] = compound: CN1CCC(CNc2ccc3ncc(-c4cccc(OC(F)(F)F)c4)n3n2)CC1
How it was run: as §1

Measured: log2 fold change

HMG20A (UniProt Q9NP66)
Sequence of UniProt Q9NP66 (Q9NP66 whole entry, looked up): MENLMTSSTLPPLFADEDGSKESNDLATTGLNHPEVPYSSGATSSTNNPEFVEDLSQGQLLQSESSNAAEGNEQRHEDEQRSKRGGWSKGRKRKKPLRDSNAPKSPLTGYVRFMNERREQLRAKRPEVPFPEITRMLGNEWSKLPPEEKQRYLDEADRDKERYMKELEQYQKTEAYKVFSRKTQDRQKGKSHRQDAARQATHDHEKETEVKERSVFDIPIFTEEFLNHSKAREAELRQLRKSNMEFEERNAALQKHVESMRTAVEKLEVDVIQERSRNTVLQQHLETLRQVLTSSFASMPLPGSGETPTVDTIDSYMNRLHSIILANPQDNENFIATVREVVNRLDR
inactive: [1] -0.051 | [2] -0.009 | [3] -0.153 | [4] -0.016 | Nexturastat A 0.033 | vemurafenib 0.027 | [5] 0.016 | [6] 0.149 | givinostat 0.03 | barasertib 0.024 | [7] 0.083 | volasertib -0.155 | [8] 0.029 | epoxomicin -0.107 | [9] -0.031 | [10] 0 | [11] 0.053 | rosiglitazone 0.017 | [12] 0.143 | [13] -0.003

GIGYF2 (UniProt Q6Y7W6)
active: volasertib -0.52 | [13] -0.221
inactive: [1] -0.075 | [2] 0.058 | [3] 0.01 | [4] 0.044 | Nexturastat A 0.05 | vemurafenib 0.043 | [5] 0.048 | [6] 0.049 | givinostat 0.092 | barasertib 0.093 | [7] -0.093 | [8] 0.02 | epoxomicin 0 | [9] -0.046 | [10] -0.039 | [11] 0.032 | rosiglitazone 0.069 | [12] 0.021

HTATIP2 isoform 3 (UniProt Q9BUP3)
inactive: [1] 0.065 | [2] -0.093 | [3] 0.011 | [4] -0.007 | Nexturastat A -0.14 | vemurafenib 0.057 | [5] 0.039 | [6] 0.059 | givinostat 0.012 | barasertib 0.041 | [7] -0.029 | volasertib -0.168 | [8] 0.035 | epoxomicin 0.008 | [9] 0.02 | [10] -0.013 | [11] 0.009 | rosiglitazone -0.025 | [12] -0.016 | [13] -0.148

HBA1 (UniProt P69905)
Sequence of UniProt P69905 (P69905 whole entry, looked up): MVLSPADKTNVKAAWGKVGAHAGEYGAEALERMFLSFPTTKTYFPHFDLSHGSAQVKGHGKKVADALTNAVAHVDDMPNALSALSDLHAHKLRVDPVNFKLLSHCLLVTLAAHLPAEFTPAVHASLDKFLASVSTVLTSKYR
inactive: [1] 0.021 | [2] -0.068 | [3] 0.071 | [4] 0.018 | Nexturastat A 0.015 | vemurafenib 0.137 | [5] 0.037 | [6] -0.038 | givinostat -0.061 | barasertib 0.072 | [7] 0.049 | volasertib -0.059 | [8] -0.038 | epoxomicin 0.316 | [9] 0.078 | [10] -0.076 | [11] 0.012 | rosiglitazone 0.022 | [12] -0.044 | [13] 0.153

GALNT2 (UniProt Q10471)
Sequence of UniProt Q10471 (Q10471 whole entry, looked up): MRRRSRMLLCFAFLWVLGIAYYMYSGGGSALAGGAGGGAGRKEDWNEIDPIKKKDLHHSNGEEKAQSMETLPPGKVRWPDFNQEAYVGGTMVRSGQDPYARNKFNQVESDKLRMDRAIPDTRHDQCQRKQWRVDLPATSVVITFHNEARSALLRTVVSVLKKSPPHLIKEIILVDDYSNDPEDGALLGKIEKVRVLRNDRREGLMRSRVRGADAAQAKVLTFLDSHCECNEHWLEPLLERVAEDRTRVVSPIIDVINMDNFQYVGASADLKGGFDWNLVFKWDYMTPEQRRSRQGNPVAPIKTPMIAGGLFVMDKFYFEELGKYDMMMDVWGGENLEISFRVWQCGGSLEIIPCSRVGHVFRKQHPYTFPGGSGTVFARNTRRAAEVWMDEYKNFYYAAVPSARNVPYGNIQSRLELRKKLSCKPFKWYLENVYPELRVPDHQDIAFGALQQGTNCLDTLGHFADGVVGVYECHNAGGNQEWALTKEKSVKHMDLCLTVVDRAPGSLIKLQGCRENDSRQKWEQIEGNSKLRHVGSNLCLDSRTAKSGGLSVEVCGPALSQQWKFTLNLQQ
inactive: [1] -0.003 | [2] -0.035 | [3] 0.016 | [4] 0.038 | Nexturastat A -0.032 | vemurafenib 0 | [5] 0.04 | [6] 0.03 | givinostat -0.005 | barasertib 0.011 | [7] -0.082 | [8] 0.027 | epoxomicin -0.004 | [9] 0.003 | [10] -0.034 | [11] -0.021 | rosiglitazone 0.027 | [12] -0.079 | [13] -0.077
active: volasertib -0.377

GYG1 (UniProt P46976)
Sequence of UniProt P46976 (P46976 whole entry, looked up): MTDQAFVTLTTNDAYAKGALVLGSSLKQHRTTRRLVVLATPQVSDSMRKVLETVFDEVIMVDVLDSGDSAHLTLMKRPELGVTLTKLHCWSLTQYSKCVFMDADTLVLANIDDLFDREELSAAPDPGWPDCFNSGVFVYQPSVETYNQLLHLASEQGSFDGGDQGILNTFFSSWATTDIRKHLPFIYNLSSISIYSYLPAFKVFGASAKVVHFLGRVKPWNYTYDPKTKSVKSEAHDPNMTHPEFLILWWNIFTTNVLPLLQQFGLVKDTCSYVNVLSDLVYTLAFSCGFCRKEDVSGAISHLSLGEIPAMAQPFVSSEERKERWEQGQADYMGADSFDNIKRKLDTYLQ
inactive: [1] 0.209 | [2] 0.035 | [3] -0.041 | [4] -0.029 | Nexturastat A 0.146 | vemurafenib 0.014 | [5] 0.046 | [6] 0.101 | givinostat 0.027 | barasertib -0.037 | [7] 0.107 | volasertib 0.338 | [8] 0 | epoxomicin -0.104 | [9] 0.011 | [10] -0.045 | [11] 0.019 | rosiglitazone -0.045 | [12] 0.016 | [13] -0.011

HIC2 (UniProt Q96JB3)
Sequence of UniProt Q96JB3 (Q96JB3 whole entry, looked up): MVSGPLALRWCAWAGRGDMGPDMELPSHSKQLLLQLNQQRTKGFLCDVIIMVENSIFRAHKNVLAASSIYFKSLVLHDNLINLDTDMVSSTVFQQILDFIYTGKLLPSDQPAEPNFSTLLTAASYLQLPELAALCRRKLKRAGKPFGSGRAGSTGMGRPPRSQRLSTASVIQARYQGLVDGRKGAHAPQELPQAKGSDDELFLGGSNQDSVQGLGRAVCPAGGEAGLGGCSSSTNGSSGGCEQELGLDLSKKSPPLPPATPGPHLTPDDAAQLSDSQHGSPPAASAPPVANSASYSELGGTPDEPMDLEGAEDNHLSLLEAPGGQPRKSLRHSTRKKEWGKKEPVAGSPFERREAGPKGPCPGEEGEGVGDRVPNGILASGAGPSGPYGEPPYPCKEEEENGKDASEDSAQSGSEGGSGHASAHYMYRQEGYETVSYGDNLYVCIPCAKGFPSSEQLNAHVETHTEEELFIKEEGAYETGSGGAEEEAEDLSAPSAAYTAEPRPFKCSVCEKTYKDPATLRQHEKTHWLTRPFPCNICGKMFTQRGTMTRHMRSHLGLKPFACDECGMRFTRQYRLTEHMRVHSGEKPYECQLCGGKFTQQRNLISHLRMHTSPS
inactive: [1] 0.039 | [2] 0.028 | [3] -0.005 | [4] -0.093 | Nexturastat A 0.131 | vemurafenib 0.009 | [5] 0.123 | [6] -0.005 | givinostat -0.035 | barasertib -0.033 | [7] 0.028 | volasertib -0.19 | [8] 0.032 | epoxomicin -0.134 | [9] 0.126 | [10] 0.128 | [11] -0.035 | rosiglitazone -0.185 | [12] 0.164 | [13] -0.006

FEN1 (UniProt P39748)
Sequence of UniProt P39748 (P39748 whole entry, looked up): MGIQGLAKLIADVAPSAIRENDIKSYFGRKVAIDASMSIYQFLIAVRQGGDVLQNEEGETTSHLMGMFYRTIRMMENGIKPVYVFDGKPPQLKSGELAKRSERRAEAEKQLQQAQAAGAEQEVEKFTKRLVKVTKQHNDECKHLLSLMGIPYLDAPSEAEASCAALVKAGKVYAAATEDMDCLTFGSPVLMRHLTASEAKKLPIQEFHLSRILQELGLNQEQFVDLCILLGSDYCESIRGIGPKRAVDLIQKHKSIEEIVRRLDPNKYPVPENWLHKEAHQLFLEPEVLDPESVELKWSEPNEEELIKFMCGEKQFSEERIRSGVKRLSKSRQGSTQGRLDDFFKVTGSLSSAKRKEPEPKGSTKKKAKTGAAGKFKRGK
inactive: [1] 0.018 | [2] -0.08 | [3] 0.045 | [4] 0.057 | Nexturastat A -0.194 | vemurafenib 0.121 | [5] 0.022 | [6] -0.03 | givinostat 0.096 | barasertib 0.088 | [7] -0.073 | volasertib -0.037 | [8] 0.086 | epoxomicin 0.109 | [9] -0.13 | [10] -0.174 | [11] 0.155 | rosiglitazone 0.17 | [12] -0.057 | [13] -0.283

FARS2 (UniProt O95363)
Sequence of UniProt O95363 (O95363 whole entry, looked up): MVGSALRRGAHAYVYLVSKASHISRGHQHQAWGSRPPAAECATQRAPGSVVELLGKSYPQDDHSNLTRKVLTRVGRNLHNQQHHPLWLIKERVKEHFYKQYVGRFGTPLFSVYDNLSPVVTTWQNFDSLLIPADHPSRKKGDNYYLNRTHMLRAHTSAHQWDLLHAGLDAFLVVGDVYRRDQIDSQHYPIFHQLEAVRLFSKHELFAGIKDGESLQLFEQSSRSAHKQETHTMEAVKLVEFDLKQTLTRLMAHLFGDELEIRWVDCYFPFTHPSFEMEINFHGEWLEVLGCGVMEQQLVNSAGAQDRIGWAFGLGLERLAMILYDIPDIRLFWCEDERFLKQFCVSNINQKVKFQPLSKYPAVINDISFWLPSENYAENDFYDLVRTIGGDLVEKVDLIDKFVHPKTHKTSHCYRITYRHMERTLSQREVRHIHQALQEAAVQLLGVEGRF
active: [13] -0.319
inactive: [1] 0.012 | [2] -0.015 | [3] -0.032 | [4] 0.078 | Nexturastat A 0.044 | vemurafenib 0.032 | [5] 0.01 | [6] -0.087 | givinostat -0.019 | barasertib 0.035 | [7] 0.01 | volasertib -0.172 | [8] 0.109 | epoxomicin -0.034 | [9] 0.036 | [10] -0.052 | [11] -0.036 | rosiglitazone 0.086 | [12] -0.002

HNRNPH1 (UniProt P31943)
Sequence of UniProt P31943 (P31943 whole entry, looked up): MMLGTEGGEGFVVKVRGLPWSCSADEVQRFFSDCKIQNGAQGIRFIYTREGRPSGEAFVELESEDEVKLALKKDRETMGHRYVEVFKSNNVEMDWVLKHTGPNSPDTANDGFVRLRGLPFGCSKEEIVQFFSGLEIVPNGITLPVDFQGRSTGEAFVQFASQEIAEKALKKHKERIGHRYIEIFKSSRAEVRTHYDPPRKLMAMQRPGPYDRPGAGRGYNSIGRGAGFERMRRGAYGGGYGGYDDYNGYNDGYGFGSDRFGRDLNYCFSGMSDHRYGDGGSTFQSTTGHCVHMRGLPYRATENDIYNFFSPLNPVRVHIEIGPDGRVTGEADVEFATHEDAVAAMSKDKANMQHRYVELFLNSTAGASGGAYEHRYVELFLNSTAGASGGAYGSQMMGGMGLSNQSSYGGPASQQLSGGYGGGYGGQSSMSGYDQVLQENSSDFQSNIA
inactive: [1] 0.077 | [2] -0.044 | [3] 0.005 | [4] 0.047 | Nexturastat A 0.201 | vemurafenib 0.086 | [5] 0.144 | [6] 0.029 | givinostat 0.115 | barasertib 0.05 | [7] -0.124 | [8] 0.1 | epoxomicin 0.018 | [9] -0.192 | [10] -0.025 | [11] 0.072 | rosiglitazone 0.025 | [12] 0.083 | [13] -0.247
active: volasertib -0.583

GPX4 (UniProt P36969)
Sequence of UniProt P36969 (P36969 whole entry, looked up): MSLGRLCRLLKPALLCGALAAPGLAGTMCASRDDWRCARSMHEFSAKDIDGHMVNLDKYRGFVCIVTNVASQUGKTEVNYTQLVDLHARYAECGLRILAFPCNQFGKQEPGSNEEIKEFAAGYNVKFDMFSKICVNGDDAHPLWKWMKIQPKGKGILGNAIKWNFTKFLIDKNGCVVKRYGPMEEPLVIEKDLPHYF
inactive: [1] -0.005 | [2] -0.068 | [3] 0.095 | [4] 0.06 | Nexturastat A -0.151 | vemurafenib -0.019 | [5] 0.005 | [6] -0.027 | barasertib -0.012 | [7] 0.019 | volasertib 0.016 | [8] 0.012 | epoxomicin 0.021 | [9] 0.001 | [10] -0.025 | [11] 0.009 | rosiglitazone -0.012 | [12] -0.061 | [13] 0.067
active: givinostat -0.451

FANCD2 isoform 1 (UniProt Q9BXW9)
Sequence of UniProt Q9BXW9 (Q9BXW9 whole entry, looked up): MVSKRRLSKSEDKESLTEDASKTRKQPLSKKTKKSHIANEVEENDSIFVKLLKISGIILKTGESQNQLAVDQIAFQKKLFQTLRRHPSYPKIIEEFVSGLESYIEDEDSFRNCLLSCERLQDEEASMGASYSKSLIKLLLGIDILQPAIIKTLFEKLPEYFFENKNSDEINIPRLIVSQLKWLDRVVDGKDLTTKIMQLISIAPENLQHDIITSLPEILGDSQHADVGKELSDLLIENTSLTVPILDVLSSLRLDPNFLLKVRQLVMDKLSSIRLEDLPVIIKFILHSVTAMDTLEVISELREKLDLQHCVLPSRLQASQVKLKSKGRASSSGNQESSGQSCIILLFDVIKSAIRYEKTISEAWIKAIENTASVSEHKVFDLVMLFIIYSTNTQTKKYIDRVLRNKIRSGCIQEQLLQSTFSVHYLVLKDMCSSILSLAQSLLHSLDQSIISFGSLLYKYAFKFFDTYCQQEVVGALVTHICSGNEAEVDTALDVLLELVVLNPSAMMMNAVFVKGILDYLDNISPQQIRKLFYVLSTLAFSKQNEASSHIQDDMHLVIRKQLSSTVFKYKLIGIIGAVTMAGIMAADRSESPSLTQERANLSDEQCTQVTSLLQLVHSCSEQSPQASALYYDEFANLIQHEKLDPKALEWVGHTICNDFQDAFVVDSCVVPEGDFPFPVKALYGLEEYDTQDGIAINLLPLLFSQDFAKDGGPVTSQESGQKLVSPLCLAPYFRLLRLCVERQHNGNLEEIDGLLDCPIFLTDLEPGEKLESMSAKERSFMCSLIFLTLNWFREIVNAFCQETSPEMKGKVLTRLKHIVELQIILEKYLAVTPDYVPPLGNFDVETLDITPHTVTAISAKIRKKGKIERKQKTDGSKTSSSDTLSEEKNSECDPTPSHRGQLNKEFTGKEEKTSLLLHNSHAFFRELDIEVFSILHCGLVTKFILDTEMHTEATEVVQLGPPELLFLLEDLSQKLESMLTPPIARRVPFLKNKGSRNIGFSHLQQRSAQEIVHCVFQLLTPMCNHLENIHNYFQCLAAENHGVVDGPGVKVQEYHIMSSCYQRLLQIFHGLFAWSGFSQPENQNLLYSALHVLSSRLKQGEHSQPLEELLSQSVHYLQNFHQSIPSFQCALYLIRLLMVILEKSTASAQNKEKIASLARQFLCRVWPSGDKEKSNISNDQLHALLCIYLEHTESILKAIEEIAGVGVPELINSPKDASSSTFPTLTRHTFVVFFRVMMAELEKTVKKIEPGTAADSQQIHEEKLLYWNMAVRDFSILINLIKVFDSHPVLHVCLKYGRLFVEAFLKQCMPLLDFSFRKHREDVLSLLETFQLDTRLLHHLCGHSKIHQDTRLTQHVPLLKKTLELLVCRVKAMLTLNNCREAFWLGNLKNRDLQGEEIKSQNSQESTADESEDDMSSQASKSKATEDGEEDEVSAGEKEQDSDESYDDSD
inactive: [1] 0.003 | [2] -0.007 | [3] 0.027 | [4] -0.035 | Nexturastat A -0.09 | vemurafenib 0.033 | [5] 0.099 | [6] -0.031 | givinostat 0.017 | barasertib 0.043 | [7] -0.229 | volasertib -0.251 | [8] 0.118 | epoxomicin -0.307 | [9] -0.04 | [10] -0.055 | [11] 0.026 | rosiglitazone 0.062 | [12] -0.009 | [13] -0.233

GLCCI1 (UniProt Q86VQ1)
active: [13] -0.328
inactive: [1] 0.037 | [2] 0.104 | [3] -0.029 | [4] 0.028 | Nexturastat A 0 | vemurafenib -0.007 | [5] -0.035 | [6] 0.033 | givinostat 0.045 | barasertib -0.075 | [7] -0.048 | volasertib 0.108 | [8] 0.15 | epoxomicin -0.022 | [9] 0.087 | [10] 0.088 | [11] -0.035 | rosiglitazone -0.053 | [12] -0.023

GTF2B (UniProt Q00403)
inactive: [1] -0.018 | [2] -0.092 | [3] 0.097 | [4] 0.097 | Nexturastat A -0.031 | vemurafenib 0.104 | [5] 0.167 | [6] 0.017 | givinostat 0.058 | barasertib 0.044 | [7] -0.076 | [8] 0.091 | epoxomicin 0.096 | [9] -0.04 | [10] -0.015 | [11] 0.147 | rosiglitazone 0.083 | [12] -0.002 | [13] -0.193
active: volasertib -0.323

HEXA (UniProt P06865)
active: [7] -0.423 | volasertib -0.479 | [13] -0.63
inactive: [1] -0.046 | [2] 0.022 | [3] -0.019 | [4] 0.004 | Nexturastat A -0.035 | vemurafenib -0.006 | [5] -0.023 | [6] -0.023 | givinostat -0.018 | barasertib -0.001 | [8] -0.028 | epoxomicin -0.012 | [9] 0.022 | [10] -0.002 | [11] -0.021 | rosiglitazone 0 | [12] -0.02
